High-throughput results (PubChem BioAssay)
Compounds with a hit are over-represented: about 12% of the library has one in this group of screens.
L3MBTL1 inh – inhibitors of human L3MBTL1. Q9Y468. AlphaScreen L3MBTL1–H3K9me1 peptide binding. Potency, µM (top dose mostly 57.1 µM), for inactives: at the highest dose activity, negative = inhibition, most hits filed as inhibitors. 0.66% of 230,000 active; further: on the % scale 0 is the no-effect control and ±100 the full control effect; nearly all actives have a fitted effect of over 60% in size
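L3MBTL1 (50 nM) pre-complexed 30 min with biotinylated H3(1-15)K9me1 peptide (75 nM), then compounds added for 30 min at room temperature; AlphaScreen streptavidin donor/nickel chelate acceptor beads (10 ug/mL final) read after 30 min dark incubation.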
Sfp inh – Sfp phosphopantetheinyl transferase inhibition; Q9F4F7; 3.5% of 310,000 active; Biochemical Sfp PPTase activity, qHTS; Potency, µM, for the others: largest response in the series, negative = inhibition, most hits filed as inhibitors; AID 1490;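 further: the enzyme is Sfp with the accession as filed and its product quenches rhodamine fluorescence; 0% = enzyme reaction without inhibitor and -100% = no enzyme wells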
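Fluorescence-quenching assay: 15 nM Sfp-PPTase preincubated 15 min at room temperature with compound, then 5 uM rhodamine-CoA and 12.5 uM BHQ-2-labelled YbbR peptide added. Fluorescence (ex 525/em 598 nm) read at start and after 30 min; difference gives rate.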
JMJD2A Tudor – blocks the human JMJD2A Tudor domain; 4.4% of 390,000 active; AID 504339; O75164; Potency, µM (titrated, usually from 114 µM), inactives show at the highest dose activity change, negative = inhibition, hits mostly inhibitors; AlphaScreen JMJD2A-Tudor / H3K4me3 peptide binding; further: on the % scale 0 is the no-effect control and ±100 the full control effect; nearly all actives have a fitted effect of over 50% in size
BAZ2B block – blocks human BAZ2B; Q9UIF8; AlphaScreen BAZ2B-H3K14Ac peptide displacement; Potency, µM (highest dose often 114 µM), for inactives: at the highest dose activity change, negative = inhibition, hits mostly inhibitors; 4.4% of 360,000 active; AID 504333; further: on the % scale 0 is the no-effect control and ±100 the full control effect; nearly all actives have a fitted effect of over 60% in size
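BAZ2B (50 nM) with biotin-H3(5-23)K14Ac peptide (50 nM) in PBS pH 7.4, 0.01% Tween-20, preformed 30 min, then compound 30 min at room temperature; top concentration 110uM. AlphaScreen streptavidin donor/nickel chelate acceptor beads (10 ug/mL final), 20 min dark, signal read.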
HP1b chromo inh – HP1-beta chromodomain-methylated histone interaction inhibition; P83916; AlphaScreen HP1-beta / biotin-H3K9me3 peptide binding; Potency, µM (doses to about 114 µM), for inactives: top-dose activity change, negative = inhibition, most hits filed as inhibitors; 0.56% of 390,000 active; further: nearly all actives have a fitted effect of over 70% in size
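AlphaScreen: HP1-beta (50 nM) preformed 30 min with biotin-H3(1-18)K9me3 peptide (50 nM) in PBS pH 7.4, 0.01% Tween-20. Compound added for 30 min at RT, then streptavidin donor/nickel chelate acceptor beads (10 ug/mL) for 30 min.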
G9a inh – G9a (human) methyltransferase inhibition; Q96KQ7; G9a H3K9 monomethylation, AlphaScreen, 2 h; Potency, µM (highest dose often 102 µM), for the others: at the highest dose activity, negative = inhibition, usual class: inhibitors; 8.8% of 350,000 active; further: on the % scale 0 is the no-effect control and ±100 the full control effect; nearly all actives have a fitted effect of over 75% in size
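G9a (20 nM) was preincubated 15 min with compound, then reacted 2 h at room temperature with 500 nM biotin-H3K9 peptide and 20 µM SAM. Monomethyl-H3K9 detected by AlphaScreen using anti-H3K9me1 antibody.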
The depositor's hits bear a star; ? = inconclusive; nt = not tested or not shown; ! = a repeat was not active; [ ] = dose if it differs, or a comment. The call rests on the fitted dose curve; in most records, active means well fitted curve in the direction sought with a large enough effect; inconclusive means small, poorly fitted or top-dose-only effect, or another doubt; inactive means no such curve, though single readings can be large; an effect the other way counts as inactive or inconclusive. Potency means the concentration at half of the fitted maximal effect.

SMILES | L3MBTL1 inh | Sfp inh | JMJD2A Tudor | BAZ2B block | HP1b chromo inh | G9a inh
O=C(NC(=S)Nc1ccccc1C(=O)O)c1ccc2ccccc2c1 | -4% | 45µM* | -27% | -22% | -15% | 28µM*
Cc1cc(C)c2nc(NC(=O)c3ccc(S(=O)(=O)N4CCc5ccccc54)cc3)sc2c1 | nt | nt | -21% | -13% | 15%[57 µM] | -7%[59 µM]
CCc1ccc(S(=O)(=O)N(C(=O)Oc2ccccc2)c2ccc3oc(C)c(C(=O)OC)c3c2)cc1 | nt | nt | -16% | -1% | 36% | -28%[59 µM]
O=C(COc1ccc(Cl)cc1)Nc1ccccc1C(=O)OCc1cc(=O)n2ccsc2n1 | nt | nt | -16% | -34% | 41% | -12%[12.7 µM]
CCOCc1nnc(NC(=O)CSc2ccccc2)s1 | 10% | 13% | 4% | 7% | 25% | -2%[12.7 µM]
COc1ccc(S(=O)(=O)N2CCC(N3CCCC3)CC2)cc1 | nt | -26% | 25µM* | 56µM* | -4% | 8.9µM*
CCc1ccc(-c2cc(-c3n[nH]c(=S)n3CC)c3ccccc3n2)cc1 | 2% | 3% | nt | ? | nt | ?
Cc1ccc(Cl)cc1NC1=C/C(=N\S(=O)(=O)c2cccs2)c2ccccc2C1=O | nt | -4% | 2.8µM* | 10µM* | 4µM*! | 8.9µM*
CSc1ccc(/C=N/Nc2cccc(C(=O)O)c2)cc1 | 5µM* | 12% | 4µM* | 8.9µM* | 10µM* | 4µM*
Nc1[nH]nc2ncc3cc4ccccc4nc3c12 | -6% | 35µM* | -21% | ? | 26% | 35µM*
O=C(CC1(O)C(=O)N(CCc2ccccc2)c2ccc(Br)cc21)c1ccc(F)cc1 (configuration not stated) | nt | nt | -29% | -3% | 8% | -27%[59 µM]
CCOCCCN1CN(Cc2ccco2)CNC1=S | nt | 40µM* | -8% | -25% | -8% | 16µM*
Cc1ccc(C(=O)NCCn2ccc3ccccc32)cc1[N+](=O)[O-] | nt | 4% | 79µM* | nt | -15% | -44%
COC(=O)C1=C(C(=O)OC)[C@@H]2N(Cc3ccccc3)c3ccccc3[C@@]23C[C@@H](C(=O)OC)N(S(=O)(=O)c2cccs2)C3=N1 | nt | -14% | nt | nt | nt | nt
COc1ccc(NC(=O)CSc2ccc(-c3cccs3)nn2)cc1 | nt | nt | -20% | -17% | 5% | 10µM*
CCOCCOC(=O)c1ccc2c(c1)N(Cc1ccccc1C#N)C(=O)c1ccccc1S2(=O)=O | nt | nt | -13% | -5% | 11% | -13%[59 µM]
O/C=c1\ccc2cccc3nc(C(F)(F)F)nc1c23 | nt | -24% | 89µM* | ? | -8% | -48%[2.33 µM]
CC1(C(=O)CSc2nc3ccccc3[nH]2)CCC(=O)O1 (configuration not stated) | 9% | -14% | -14% | -5% | 9% | ?
CN(C(=O)COC(=O)CCc1c[nH]c2ccccc12)C(c1ccccc1)c1ccccc1 | -21% | 18% | ? | ? | -3% | 13µM*
COc1ccc(C2c3c(n(C)c4ccccc34)C(=O)N2CC(=O)Nc2cccc(Cl)c2)cc1 (configuration not stated) | nt | nt | -33% | -15% | 16% | -13%[59 µM]
CN(Cc1ccccc1)c1nc2c(c(=O)[nH]c(=O)n2C)n1C | -2% | 21% | -20% | -5% | 15% | 3%[59 µM]
c1ccc(CNCc2nnc(-c3cc4ccccc4[nH]3)o2)cc1 | nt | nt | -12% | nt | nt | nt
CCCN1C(=O)/C(=C2\SC(N3CCCCC3)=NC2=O)c2ccccc21 | ? | ? | 40µM* | 16µM* | -70% | 22µM*
O=C(c1ccco1)N1CCN(C(=O)c2ccccc2OCc2ccccc2)CC1 | 4% | nt | -3% | nt | 24% | nt
CC(C)C[C@@H](CC(=O)N[C@@H](CCCN)CC(=O)N[C@@H]1CCNC[C@H]1C(=O)N[C@H](CC(=O)N[C@@H](CCC(=O)O)CC(=O)O)CC(C)C)NC(=O)[C@@H]1CNCC[C@H]1N | nt | -17% | nt | nt | nt | nt
SMILES | L3MBTL1 inh | Sfp inh | JMJD2A Tudor | BAZ2B block | HP1b chromo inh | G9a inh
Nn1c(Nc2ccccc2)nc2sc3c(c2c1=O)CCCC3 | -4% | -15% | -28% | -15% | -10% | -8%
CCC(=O)Nc1nc2ccccc2n1CCN1CCOCC1 | -2% | 5% | 3.2µM* | nt | -10% | ?
O=C(CSc1nc2cc(Cl)c(Cl)cc2[nH]1)c1ccc2c(c1)OCO2 | -15% | ? | -7% | 13% | 26% | 11µM*
O=C(Nc1ccc(Cl)cc1)Nc1ccccc1CC[N+](=O)[O-] | -4% | -3% | 22µM* | -28% | -8% | -43%
CC(C)C1C(C#N)=C(N)SC(N)=C1C#N | -11% | ? | 18% | -38% | 41% | 14µM*
COc1ccc(Nc2nc(-c3cccc(OC)c3O)nc3ccccc23)cc1 | nt | -18% | ? | 40µM* | -16% | 50µM*
CCCSc1ncc(Cl)c(C(=O)N(Cc2ccc(N(C)C)cc2)C2CCS(=O)(=O)C2)n1 (configuration not stated) | nt | nt | 56µM* | 22µM* | -7% | ?
Cc1ccc(NC(=O)C2C3C=CC4(O3)C2C(=O)N(CCN2CCOCC2)C4C(=O)NC2CCCCC2)cc1C (configuration not stated) | nt | 17% | -17% | 0% | -13% | ?
Cc1ccc(N=Nc2c(O)c3ccccc3[nH]c2=O)c(S(=O)(=O)N(C)C)c1 | 19% | -7% | nt | -16% | nt | nt
COc1ccccc1N(C(=O)c1snc(C(N)=O)c1N)C(C(=O)NC1CCCC1)c1ccc(N(C)C)cc1 (configuration not stated) | nt | -10% | ? | 35µM* | -28% | -6%
CC(=O)Nc1ccc(S(=O)(=O)N/N=C/c2cccnc2)cc1 | nt | -2% | 6% | -10% | 43% | nt
CCOC(=O)c1nn(-c2ccc(C)c(C)c2)c(=O)c2c(N)scc12 | -9% | 8.9µM* | 22µM* | 56µM* | -29% | 2µM*
Cc1c(-c2ccc(Cl)cc2)noc1C1CCN(CCc2ccccc2)CC1 | nt | 1% | nt | nt | nt | 9%[59 µM]
CC1CCN(S(=O)(=O)c2ccc3c(c2)N(CC(=O)NC(C)(C)C)C(=O)CS3)CC1 | nt | nt | -7% | -16% | 20% | -17%[59 µM]
COc1ccc(C/C(C)=N/NC(=S)Nc2ccc(C(C)C)cc2)cc1 | -6% | -1% | 7.9µM* | -36% | 22% | 7.9µM*
CCn1c(SC(C)C)nnc1C1CCN(S(=O)(=O)c2ccc(OC)cc2)CC1 | -2% | 8% | 45µM* | -6% | 54% | ?
COCCCn1c(-c2ccc(S(=O)(=O)N3CCOCC3)cc2)csc1=Nc1ccccc1 | nt | -7% | ? | ? | ? | ?
Cc1cc(=O)[nH]c(SCc2cn3ccccc3n2)n1 | 15% | -13% | -7% | -18% | 32% | 50µM*
